# “And” between values parts separate entries of the source, which are not always exact repeats. Identical values can stand only once. Values without a mark were called inactive. Records with an inconclusive call do not appear. Entries that show only a call come without a potency. The source made the active and inactive calls. Unless noted, calls follow the shape of the dose curve; as a rule, active = well fitted curve in the direction sought with a large enough effect; inconclusive = small, poorly fitted or top-dose-only effect, or another doubt; inactive = no such curve, though single readings can be large; an effect the other way counts as inactive or inconclusive.
# Tests used:
# [1] = target: DNA repair nuclease/redox regulator APEX1 (Homo sapiens) (UniProt P27695); test: qHTS Validation Assay for Inhibitors of the Human Apurinic/apyrimidinic Endonuclease 1 (APE1) (AID 1705;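 also: TAMRA fluorescence gain over two minutes as APE1 cuts a quenched THF abasic duplex; series mostly up to about 57 µM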)
# Chain of DNA repair nuclease/redox regulator APEX1 (Homo sapiens) (P27695 whole entry, looked up): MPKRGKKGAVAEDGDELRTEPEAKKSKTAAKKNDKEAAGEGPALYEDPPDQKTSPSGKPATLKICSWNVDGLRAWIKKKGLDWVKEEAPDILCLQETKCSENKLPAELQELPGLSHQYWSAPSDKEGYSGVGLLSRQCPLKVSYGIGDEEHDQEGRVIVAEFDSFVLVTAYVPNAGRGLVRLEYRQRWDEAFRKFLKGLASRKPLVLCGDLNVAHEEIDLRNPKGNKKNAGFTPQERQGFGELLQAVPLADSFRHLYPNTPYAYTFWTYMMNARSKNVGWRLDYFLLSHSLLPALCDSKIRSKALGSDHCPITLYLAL
# Summary of the method: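 Substrate: 50 nM final fluorophore/quencher THF-abasic duplex. Enzyme preincubated with compounds 15 min, RT. Progress derived from fluorescence difference, third minus first kinetic read.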
# [2] = Counterscreen for APE1 Inhibitors: Fluorescent Dye Displacement Validation Assay (AID 1707)
# Summary of the method: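 Reaction mixture of 250 nM Thiazole Orange and 50 nM double-stranded abasic-site DNA was dispensed, compounds were pin-transferred, and fluorescence was read at endpoint (480 nm ex, 540 nm em). Reduced fluorescence indicated dye displacement by DNA binding.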
# [3] = target: Endonuclease 4 (Escherichia coli (strain K12)) (UniProt P0A6C1); test: Counterscreen for APE1 Inhibitors: qHTS Validation Assay for Inhibitors of Endonuclease IV (AID 1708)
# Summary of the method: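 Conditions: 2 nM enzyme, 50 nM TAMRA/BHQ-2 substrate, pH 7.5 Tris buffer with 2 mM MgCl2, RT. Compound preincubation 15 min; readout three fluorescence reads 60 s apart, third-minus-first.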
# [4] = qHTS for differential inhibitors of proliferation of Plasmodium falciparum line 3D7 (AID 1876); also: potency is read from the fitted curve at half-maximal effect
# [5] = qHTS for differential inhibitors of proliferation of Plasmodium falciparum line Dd2 (AID 1882); conditions: Potency: Plasmodium falciparum Dd2 proliferation inhibition; also: series mostly up to about 29 µM; nearly all actives have a fitted effect of over 65% in size
# Summary of the method: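 SYBR Green DNA fluorescence (ex 485, em 535 nm) after overnight lysis quantifies parasite growth; compound exposure lasted 72 h at 37 C on infected red cells at 2.5% hematocrit, 0.3% parasitemia (final). Artemisinin 0.29 uM and vehicle wells define normalization.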
# [6] = qHTS for differential inhibitors of proliferation of Plasmodium falciparum line W2 (AID 1883); conditions: Potency: Plasmodium falciparum W2 proliferation inhibition;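 also: parasites grown with compound for 72 h before lysis and staining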; also: potency is read from the fitted curve at half-maximal effect
# [7] = target: ATP-dependent DNA helicase Q1 (Homo sapiens) (UniProt P46063); test: qHTS Validation Assay for Inhibitors of RecQ-Like Dna Helicase 1 (RECQ1) (AID 2353)
# Chain of ATP-dependent DNA helicase Q1 (Homo sapiens) (P46063 whole entry, looked up): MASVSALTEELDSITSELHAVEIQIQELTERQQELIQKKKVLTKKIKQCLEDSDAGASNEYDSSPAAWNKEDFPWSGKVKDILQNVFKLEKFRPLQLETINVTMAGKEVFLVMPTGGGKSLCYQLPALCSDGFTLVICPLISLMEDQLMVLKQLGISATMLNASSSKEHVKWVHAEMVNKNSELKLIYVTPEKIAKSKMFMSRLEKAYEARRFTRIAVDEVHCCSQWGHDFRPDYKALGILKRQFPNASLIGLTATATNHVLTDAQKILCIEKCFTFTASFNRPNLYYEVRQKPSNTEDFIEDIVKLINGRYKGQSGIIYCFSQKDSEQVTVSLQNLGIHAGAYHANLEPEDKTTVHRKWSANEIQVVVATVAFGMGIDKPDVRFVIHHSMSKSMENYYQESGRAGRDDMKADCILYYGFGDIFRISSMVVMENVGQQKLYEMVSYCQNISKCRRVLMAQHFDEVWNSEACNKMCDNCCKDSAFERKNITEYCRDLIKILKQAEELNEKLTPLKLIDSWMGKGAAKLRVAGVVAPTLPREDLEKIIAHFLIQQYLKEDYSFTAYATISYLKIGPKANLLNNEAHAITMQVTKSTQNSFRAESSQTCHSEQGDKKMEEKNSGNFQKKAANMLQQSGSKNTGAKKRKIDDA
# Summary of the method: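 RECQ1T1 50 nM; forked duplex (20 bp + 30-nt ss tails) 200 nM, ATP 2 mM final; pH 8.0, 2 mM MgCl2, 2.5 ug/ml poly(dI-dC); 15 min compound preincubation; discontinuous kinetic read over 2 h at RT.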
# [8] = Validation screen for small molecules that induce DNA re-replication in MCF 10A normal breast cells (AID 463097); also: nearly all actives have a fitted effect of over 60% in size
# Summary of the method: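 Following 48 hr compound incubation (37 C, 5% CO2), MCF 10A cells receive Hoechst for 40 min at 37 C. Nuclei are then scanned (excitation 405 nm, emission 500-530 nm) for total fluorescence intensity.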
# [9] = target: M-phase phosphoprotein 8 (Homo sapiens) (UniProt Q99549); test: qHTS Validation Assay for Inhibitors for MPP8 Chromodomain Interactions with Methylated Histone Tails (AID 488949); also: nearly all actives have a fitted effect of over 55% in size; also: potency is read from the fitted curve at half-maximal effect;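 as to activity change, negative = inhibition: 50 nM MPP8 with 50 nM peptide preformed then compounds added for 30 min; AlphaScreen signal from MPP8 chromodomain bound to biotinylated H3K9me3 peptide; top concentration of the series differs between compounds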
# Chain of M-phase phosphoprotein 8 (Homo sapiens) (Q99549 whole entry, looked up): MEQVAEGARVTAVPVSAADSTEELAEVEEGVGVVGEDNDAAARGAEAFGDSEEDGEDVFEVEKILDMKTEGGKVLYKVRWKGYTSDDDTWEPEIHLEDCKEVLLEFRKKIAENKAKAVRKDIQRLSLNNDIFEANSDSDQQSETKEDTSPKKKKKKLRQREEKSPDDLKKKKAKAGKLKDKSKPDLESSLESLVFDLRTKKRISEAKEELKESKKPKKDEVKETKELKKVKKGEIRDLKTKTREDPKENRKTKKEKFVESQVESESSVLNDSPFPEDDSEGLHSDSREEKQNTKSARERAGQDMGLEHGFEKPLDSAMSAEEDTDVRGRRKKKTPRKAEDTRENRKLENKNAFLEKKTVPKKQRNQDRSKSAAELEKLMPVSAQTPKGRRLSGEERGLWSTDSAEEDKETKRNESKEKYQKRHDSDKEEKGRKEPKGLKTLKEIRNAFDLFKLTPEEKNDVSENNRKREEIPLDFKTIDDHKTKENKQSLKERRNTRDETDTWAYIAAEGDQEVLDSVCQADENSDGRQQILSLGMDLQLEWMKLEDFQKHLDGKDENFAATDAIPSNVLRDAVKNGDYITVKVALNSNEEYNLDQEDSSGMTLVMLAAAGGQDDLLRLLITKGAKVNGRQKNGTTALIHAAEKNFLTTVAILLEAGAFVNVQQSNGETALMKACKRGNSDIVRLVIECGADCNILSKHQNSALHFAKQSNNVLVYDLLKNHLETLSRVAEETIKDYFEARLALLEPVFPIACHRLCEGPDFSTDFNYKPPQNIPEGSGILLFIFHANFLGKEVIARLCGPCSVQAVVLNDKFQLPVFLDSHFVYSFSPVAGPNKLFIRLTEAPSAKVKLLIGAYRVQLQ
# Summary of the method: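 Chemiluminescent proximity assay: histidine-tag capture via nickel acceptor beads, biotin peptide via streptavidin donor beads. Protein and peptide each at 50 nM, pH 7.4, with 30 min incubations at room temperature for complex formation, compound exposure and bead binding.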
# [10] = target: Transient receptor potential cation channel subfamily V member 1 (Homo sapiens) (UniProt Q8NER1); test: HTS Assay for Compounds that Act as Enhancers of the Vanilloid Receptor 1 (AID 488979)
# Chain of Transient receptor potential cation channel subfamily V member 1 (Homo sapiens) (Q8NER1 whole entry, looked up): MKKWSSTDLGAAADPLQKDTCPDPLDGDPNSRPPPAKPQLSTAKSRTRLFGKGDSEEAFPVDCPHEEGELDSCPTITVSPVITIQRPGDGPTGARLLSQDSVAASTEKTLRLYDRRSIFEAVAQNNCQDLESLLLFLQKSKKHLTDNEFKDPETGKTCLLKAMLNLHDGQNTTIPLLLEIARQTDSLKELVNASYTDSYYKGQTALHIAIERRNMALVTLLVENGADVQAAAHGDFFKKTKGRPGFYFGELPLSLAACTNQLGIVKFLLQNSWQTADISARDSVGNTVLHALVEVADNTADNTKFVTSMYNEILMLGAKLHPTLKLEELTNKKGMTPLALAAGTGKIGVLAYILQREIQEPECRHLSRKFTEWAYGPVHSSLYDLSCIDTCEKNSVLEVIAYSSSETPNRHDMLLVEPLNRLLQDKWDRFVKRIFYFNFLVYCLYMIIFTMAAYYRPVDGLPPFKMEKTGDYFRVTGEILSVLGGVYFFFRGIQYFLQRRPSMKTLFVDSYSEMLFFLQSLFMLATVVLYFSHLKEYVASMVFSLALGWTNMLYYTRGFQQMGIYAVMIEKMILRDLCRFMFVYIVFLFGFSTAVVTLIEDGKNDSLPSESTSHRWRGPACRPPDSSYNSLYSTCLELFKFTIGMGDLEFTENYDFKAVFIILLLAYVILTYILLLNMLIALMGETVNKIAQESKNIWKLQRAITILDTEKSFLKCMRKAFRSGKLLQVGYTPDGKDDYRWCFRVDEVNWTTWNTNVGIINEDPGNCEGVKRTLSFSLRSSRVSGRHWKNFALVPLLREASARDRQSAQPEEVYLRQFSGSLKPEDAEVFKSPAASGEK
# Summary of the method: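 TRPV1 cells loaded with Fluo-8 calcium dye; compound added and Ca2+ signal (ex 480/em 520 nm) followed 3 min, then capsaicin at EC20 added and read 2 more min to detect enhancement.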
# [11] = target: Thyrotropin-releasing hormone receptor (Homo sapiens) (UniProt P34981); test: qHTS for Small Molecule Agonists and Allosteric Enhancers of Human TRH Receptor: Validation Screen for Agonists (AID 493127;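 active = calcium activation more than 3 SD above the typical response in the agonist read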;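 also: intracellular calcium rise by fluo-8 fluorescence before TRH EC20 addition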); conditions: TRH receptor agonist cell assay; at 2 µM; hits give high values
# Chain of Thyrotropin-releasing hormone receptor (Homo sapiens) (P34981 whole entry, looked up): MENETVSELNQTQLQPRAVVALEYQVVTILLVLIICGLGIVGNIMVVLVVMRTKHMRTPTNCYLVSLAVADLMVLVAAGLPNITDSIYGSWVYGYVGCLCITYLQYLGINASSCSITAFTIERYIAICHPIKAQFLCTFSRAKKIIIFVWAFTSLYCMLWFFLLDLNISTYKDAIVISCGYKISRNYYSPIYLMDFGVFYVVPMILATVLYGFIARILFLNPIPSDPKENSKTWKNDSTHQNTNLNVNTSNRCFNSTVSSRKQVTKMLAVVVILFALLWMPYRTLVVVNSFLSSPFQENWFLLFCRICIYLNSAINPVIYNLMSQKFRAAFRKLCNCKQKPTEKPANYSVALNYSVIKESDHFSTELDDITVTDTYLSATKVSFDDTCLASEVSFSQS
# Summary of the method: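 Compounds are added by online pintool to dye-loaded TRHR cells while fluorescence is recorded every second. A rise in calcium signal during the agonist read marks activation; a later 10 nM TRH addition (EC20) serves the separate enhancer mode.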
# [12] = target: Galactokinase (Homo sapiens) (UniProt P51570); test: qHTS Validation Assay for Inhibitors of Human Galactokinase (GALK) (AID 493189)
# Chain of Galactokinase (Homo sapiens) (P51570 whole entry, looked up): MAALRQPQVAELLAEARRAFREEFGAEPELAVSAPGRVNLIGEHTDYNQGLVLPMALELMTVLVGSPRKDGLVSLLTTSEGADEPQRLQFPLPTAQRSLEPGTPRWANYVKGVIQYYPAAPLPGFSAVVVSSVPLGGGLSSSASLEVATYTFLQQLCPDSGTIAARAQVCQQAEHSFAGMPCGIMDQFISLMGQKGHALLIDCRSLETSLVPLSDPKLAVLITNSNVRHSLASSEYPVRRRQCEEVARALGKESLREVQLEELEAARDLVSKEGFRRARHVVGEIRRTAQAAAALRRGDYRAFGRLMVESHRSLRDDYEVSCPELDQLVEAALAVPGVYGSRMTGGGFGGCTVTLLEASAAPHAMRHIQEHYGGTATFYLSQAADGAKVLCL
# Summary of the method: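 Enzyme activity is inferred from ATP consumption: human GALK phosphorylates galactose (100 uM) using 35 uM ATP for 1 h at room temperature, and luciferase-based Kinase-Glo Plus reports unconsumed ATP.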
# [13] = target: Voltage-gated inwardly rectifying potassium channel KCNH2 (Homo sapiens) (UniProt Q12809); test: qHTS Assay for Small Molecule Inhibitors of the Human hERG Channel Activity (AID 588834);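 also: top concentration of the series differs between compounds; lower thallium flux fluorescence means stronger hERG block; nearly all actives have a fitted effect of over 50% in size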
# Summary of the method: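 Homogeneous FluxOR thallium flux assay using hERG-expressing U2OS cells (BacMam). Compound treatment about 10 minutes preceded stimulation; reduced fluorescence taken as channel block.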
# [14] = qHTS for differential inhibitors of proliferation of Plasmodium falciparum line HB3 (AID 1886); conditions: Potency: Plasmodium falciparum HB3 proliferation inhibition;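 also: parasites grown with compound for 72 h before SYBR Green readout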; also: potency is read from the fitted curve at half-maximal effect
# [15] = target: Rap guanine nucleotide exchange factor 4 (Homo sapiens) (UniProt Q8WZA2); test: Confirmatory qHTS for antagonist of cAMP-regulated guanine nucleotide exchange factor 4 (EPAC2) (AID 1645885); also: potency is read from the fitted curve at half-maximal effect; nearly all actives have a fitted effect of over 25% in size
# [16] = target: Cytochrome P450 2D6 (Homo sapiens) (UniProt P10635); test: qHTS Assay for Inhibitors and Substrates of Cytochrome P450 2D6 (AID 891);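 also: luciferin methyl ether substrate demethylated by CYP2D6 with NADPH regeneration; nearly all actives have a fitted effect of over 60% in size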
# Chain of Cytochrome P450 2D6 (Homo sapiens) (P10635 whole entry, looked up): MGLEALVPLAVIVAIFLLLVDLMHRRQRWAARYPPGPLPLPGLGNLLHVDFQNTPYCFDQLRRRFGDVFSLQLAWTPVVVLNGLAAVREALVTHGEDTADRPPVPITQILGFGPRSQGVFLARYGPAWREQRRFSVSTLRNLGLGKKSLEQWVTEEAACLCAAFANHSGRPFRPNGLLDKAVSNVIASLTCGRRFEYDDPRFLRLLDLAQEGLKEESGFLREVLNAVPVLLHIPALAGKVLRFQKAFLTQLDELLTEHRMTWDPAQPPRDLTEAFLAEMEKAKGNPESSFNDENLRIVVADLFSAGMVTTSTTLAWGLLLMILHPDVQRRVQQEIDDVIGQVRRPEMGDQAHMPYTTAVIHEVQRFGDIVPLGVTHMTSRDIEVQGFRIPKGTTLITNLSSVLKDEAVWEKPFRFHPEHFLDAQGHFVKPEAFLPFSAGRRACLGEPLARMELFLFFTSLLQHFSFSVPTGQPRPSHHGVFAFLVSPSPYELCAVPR
# Summary of the method: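 Luminescent read-out of luciferin formed by 5 nM human CYP2D6 demethylating 30 uM Luciferin-ME EGE (Km level) over 60 min at room temperature after NADPH regeneration addition. Data normalized to full inhibition by 1.43 uM quinidine.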
# [17] = target: Cytochrome P450 2C19 (Homo sapiens) (UniProt P33261); test: qHTS Assay for Inhibitors and Substrates of Cytochrome P450 2C19 (AID 899); also: nearly all actives have a fitted effect of over 60% in size; also: potency is read from the fitted curve at half-maximal effect
# Chain of Cytochrome P450 2C19 (Homo sapiens) (P33261 whole entry, looked up): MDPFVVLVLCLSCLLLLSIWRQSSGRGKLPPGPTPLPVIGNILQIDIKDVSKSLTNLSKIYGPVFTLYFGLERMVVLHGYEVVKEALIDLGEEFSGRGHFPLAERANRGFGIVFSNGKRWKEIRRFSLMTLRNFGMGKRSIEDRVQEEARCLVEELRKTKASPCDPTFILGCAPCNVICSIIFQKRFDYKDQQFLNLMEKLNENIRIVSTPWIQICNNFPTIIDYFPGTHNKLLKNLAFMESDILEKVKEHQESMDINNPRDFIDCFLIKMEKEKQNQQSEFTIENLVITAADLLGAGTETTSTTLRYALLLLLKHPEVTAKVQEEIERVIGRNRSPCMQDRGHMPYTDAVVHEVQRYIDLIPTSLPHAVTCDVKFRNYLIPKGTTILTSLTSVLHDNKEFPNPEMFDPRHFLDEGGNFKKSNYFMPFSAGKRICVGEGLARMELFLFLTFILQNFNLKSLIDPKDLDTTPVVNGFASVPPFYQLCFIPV
# Summary of the method: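 Luminescent read-out of luciferin formed from Luciferin-H EGE (10uM, equal to KM). Enzyme 5nM in 50mM KPO4; compound added, 10 min at 37C, then NADPH regenerating system for 60 min at 37C. Full inhibition defined by 57uM ketoconazole.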
# [18] = qHTS Assay for Identification of Small Molecule Agonists for Hypoxia Response Element Signaling Pathway (AID 914; active = well fitted activation curve with a large enough effect in the signal ratio, with a control signal flat, not every such curve was filed as active; the % refers to the signal ratio); conditions: ME-180 (cervical carcinoma) HRE-bla reporter, beta-lactamase ratio, CoCl2, 17 h; activation: hits give high values
# Summary of the method: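 A beta-lactamase reporter under hypoxia response element control in ME-180 cells served as the system. Compound titrations plus EC50 CoCl2 ran 17 h at 37 degrees Celsius; AC50 values were fitted from %Activity.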
# [19] = target: Cytochrome P450 2C9 (Homo sapiens) (UniProt P11712); test: qHTS Assay for Inhibitors and Substrates of Cytochrome P450 2C9 (AID 883); also: nearly all actives have a fitted effect of over 60% in size; also: potency is read from the fitted curve at half-maximal effect
# Chain of Cytochrome P450 2C9 (Homo sapiens) (P11712 whole entry, looked up): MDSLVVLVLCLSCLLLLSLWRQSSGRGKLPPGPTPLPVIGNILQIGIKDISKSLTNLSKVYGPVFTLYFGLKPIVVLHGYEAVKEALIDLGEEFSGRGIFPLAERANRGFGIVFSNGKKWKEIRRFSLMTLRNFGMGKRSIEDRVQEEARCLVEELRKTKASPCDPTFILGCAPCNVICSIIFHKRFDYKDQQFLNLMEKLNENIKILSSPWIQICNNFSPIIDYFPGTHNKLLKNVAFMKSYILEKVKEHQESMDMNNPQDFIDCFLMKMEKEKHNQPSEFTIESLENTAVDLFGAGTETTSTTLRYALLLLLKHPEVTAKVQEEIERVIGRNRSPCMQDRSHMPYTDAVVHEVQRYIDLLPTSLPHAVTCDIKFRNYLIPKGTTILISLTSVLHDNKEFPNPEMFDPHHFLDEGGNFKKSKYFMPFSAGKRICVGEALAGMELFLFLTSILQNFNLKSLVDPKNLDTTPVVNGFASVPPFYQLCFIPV
# Summary of the method: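 10nM CYP2C9 + 100uM Luciferin-H (=KM), 25mM KPO4; cpd 10 min 37C; NADPH regen, 60 min 37C; stop/detect with P450 Glo-Buffer 20 min; luminescence. Norm. to 57uM sulphaphenazole as full inhibition.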
smiles,measurement,setting,value
COc1ccc2c(c1OC)C(=O)OC2C1c2c(cc3c(c2OC)OCO3)CCN1C (stereo unspecified),outcome,[1],inactive
same,outcome,[2],inactive
same,outcome,[3],inactive
same,Potency,[4],12.6 µM (active)
same,Potency,[5],inactive
same,Potency,[6],14.1 µM (active)
same,outcome,[7],inactive
same,outcome,[8],inactive
same,Potency,[9],inactive
same,outcome,[10],inactive
same,activation,[11],-4.69%
same,outcome,[12],inactive
same,Potency,[13],inactive
Nc1ncnc2c1nc(Br)n2C1O[C@H]2COP(=O)(O)O[C@@H]2C1O (stereo partly specified),outcome,[1],inactive
same,outcome,[2],inactive
same,outcome,[3],inactive
same,Potency,[6],5.62 µM (active)
same,Potency,[14],6.31 µM (active)
same,outcome,[7],inactive
same,outcome,[8],inactive
same,outcome,[10],inactive
same,activation,[11],0.688%
same,outcome,[12],inactive
same,Potency,[13],inactive
CC#C[C@]1(O)CC[C@H]2C3CCC4=CC(=O)CCC4=C3[C@@H](c3ccc(N(C)C)cc3)C[C@@]21C (stereo partly specified),outcome,[1],inactive
same,outcome,[2],inactive
same,Potency,[4],10 µM (active)
same,Potency,[6],5.01 µM (active)
same,Potency,[14],12.6 µM (active)
same,outcome,[7],inactive
same,Potency,[9],15.8 µM (active)
same,outcome,[10],inactive
same,activation,[11],28.5%
same,outcome,[12],inactive
CC1(C)[C@@H](O)CC[C@]2(C)C3C(=O)C=C4C5C[C@@](C)(C(=O)O)CC[C@]5(C)CC[C@@]4(C)[C@]3(C)CC[C@@H]12 (stereo partly specified),Potency,[15],5.55 µM (active)
CN(C)CCCO[C@H]1C([C@H](O)CO)O[C@@H]2OC(C)(C)O[C@@H]21 (stereo partly specified),outcome,[1],inactive
same,outcome,[2],inactive
same,outcome,[3],inactive
same,Potency,[4],inactive
same,Potency,[5],inactive
same,Potency,[6],inactive
same,Potency,[14],inactive
same,outcome,[7],inactive
same,outcome,[8],inactive
same,Potency,[9],inactive
same,outcome,[10],inactive
same,activation,[11],0.75%
same,outcome,[12],inactive
same,Potency,[13],inactive
COC(=O)c1c(C)c2c(c(C)c1O)OC(=O)c1c(C)c(Cl)c(O)c(Cl)c1O2,Potency,[15],2.48 µM (active) and 2.21 µM (active)
CN1CCN(c2ncc3nc(-c4cccc(C#N)c4)c(=O)n(C[C@H]4CCCO4)c3n2)CC1,Potency,[16],inactive
same,Potency,[17],inactive
Nc1ncnc2c1ncn2[C@@H]1O[C@H](COP(=O)(O)OP(=O)(O)OP(=O)(O)OP(=O)(O)OC[C@@H]2O[C@H](n3cnc4c(N)ncnc43)[C@@H](O)[C@@H]2O)[C@H](O)[C@H]1O,outcome,[1],inactive
same,outcome,[2],inactive
same,Potency,[5],inactive
same,outcome,[7],inactive
same,outcome,[8],inactive
same,Potency,[9],inactive
same,outcome,[10],inactive
same,activation,[11],13.9%
same,Potency,[13],inactive
CN1CCN(c2ncc3ncc(=O)n(Cc4ccc(F)cc4)c3n2)CC1,activation,[18],-5.68%
COc1cccc(Cn2c(=O)c(CCc3ccccc3)nc3cnc(N4CCNCC4)nc32)c1,activation,[18],8.93%
CNC(=O)[C@H]1O[C@@H](n2cnc3c(N)ncnc32)[C@H](O)[C@H]1O,outcome,[1],inactive
same,outcome,[2],inactive
same,outcome,[3],inactive
same,Potency,[4],inactive
same,Potency,[5],inactive
same,Potency,[6],inactive
same,Potency,[14],inactive
same,outcome,[7],inactive
same,outcome,[8],inactive
same,Potency,[9],inactive
same,outcome,[10],inactive
same,activation,[11],-0.0625%
same,outcome,[12],inactive
same,Potency,[13],inactive
COc1cc2c3cc1Oc1c(OC)c(OC)cc4c1[C@@H](Cc1ccc(O)c(c1)Oc1ccc(cc1)C[C@@H]3N(C)CC2)N(C)CC4,Potency,[19],inactive
same,Potency,[16],inactive
same,Potency,[17],inactive
COc1ccccc1-c1ccc2ncnc(NCc3ccccc3)c2c1,Potency,[19],0.501 µM (active)
same,Potency,[17],3.98 µM (active)
COc1cccc(-c2ccc3ncnc(NCCNC(C)=O)c3c2)c1,activation,[18],5.52%
C[C@@H](Oc1ccc(Oc2cnc3ccc(Cl)cc3n2)cc1)C(=O)O,outcome,[2],inactive
same,outcome,[3],inactive
same,Potency,[4],inactive
same,Potency,[5],inactive
same,Potency,[6],inactive
same,Potency,[14],inactive
same,outcome,[7],inactive
same,Potency,[9],inactive
same,outcome,[10],inactive
same,activation,[11],-0.0625%
same,outcome,[12],inactive
same,Potency,[13],inactive
CN1CCN(c2ncncc2-c2ccc(N(C)C)cc2)CC1,"activity change, negative = inhibition",[19],36.5% [at 2.29 µM]
